From PubChem BioAssay
D1 agonist: Allosteric Agonists of the Human D1 Dopamine Receptor: qHTS; D(1A) dopamine receptor (Homo sapiens), P21728; activation, % at 2 µM; HEK293 T-REx D1 cells, calcium flux, agonist mode; AID 504660, 2011; 360,000 tested, 1% active; in the data active means activation above about 30%
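Tetracycline-induced HEK293 TREx D1 cells, force-coupled to calcium signalling, were dye-loaded with a no-wash calcium kit. Compound was pin-added after a 10 s baseline. Fluorescence was read kinetically at 1 cycle/s for 180 s, with calcium rises flagged as agonism.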
DRD3 antagonist: qHTS of D3 Dopamine Receptor Antagonist: qHTS; D(3) dopamine receptor (Homo sapiens), P35462; 360,000 tested, 2.5% active; max response, negative = inhibition, %; D3R cells, DiscoveRx beta-arrestin luminescence, antagonist mode; stronger effect = lower value; in the data active means max response below about -50%; inconclusive means no clear call, values can overlap the other calls
Target sequence (P35462 whole entry, looked up): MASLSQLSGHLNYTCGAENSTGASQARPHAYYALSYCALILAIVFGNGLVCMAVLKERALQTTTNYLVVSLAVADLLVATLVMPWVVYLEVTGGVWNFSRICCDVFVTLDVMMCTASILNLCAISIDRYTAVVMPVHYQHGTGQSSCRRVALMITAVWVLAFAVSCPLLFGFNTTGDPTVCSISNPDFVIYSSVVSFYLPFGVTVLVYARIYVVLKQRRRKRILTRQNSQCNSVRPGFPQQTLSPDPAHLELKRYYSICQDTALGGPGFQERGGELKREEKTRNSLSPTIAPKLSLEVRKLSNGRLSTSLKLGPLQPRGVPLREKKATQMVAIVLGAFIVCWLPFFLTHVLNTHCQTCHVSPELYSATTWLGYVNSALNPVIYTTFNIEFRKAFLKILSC
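Cells expressing the human receptor were seeded at 1500 cells/well, incubated overnight at 37 degrees C in 5% CO2, then exposed to library compounds with dopamine controls for 90 minutes at 37 degrees C before luminescent detection.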
DRD3 agonist: qHTS of D3 Dopamine Receptor Agonist: qHTS. 410,000 tested, 0.58% active. max activation, %. D3R DiscoveRx beta-arrestin cells, luminescence, 90 min. D(3) dopamine receptor (Homo sapiens), P35462; in the data active means max activation above about 30%
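Agonist-mode cell screen: cells plated at 1500/well and incubated overnight at 37 °C, then exposed to library compounds for 90 min at 37 °C. Detection reagent was added for 30–60 min at room temperature, and luminescence was read.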
D1 antag: Antagonist of Human D 1 Dopamine Receptor: qHTS; D(1A) dopamine receptor (Homo sapiens), P21728; HEK293 TREx D1 cells, calcium flux, dopamine EC80; stronger effect = lower value; 360,000 tested, 3.2% active; activity change, negative = inhibition, % at 10 µM; AID 504652, 2011; in the data active means activity change below about -30%
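Antagonism measured as reduced calcium response to an EC80 dopamine addition following 180 s compound pre-read; cells were inducible HEK293 Trex D1 plated overnight at 30 C, read kinetically at 1 cycle/sec.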
D1 potentiator: Potentiators of Human D1 Dopamine Receptor: qHTS | D(1A) dopamine receptor (Homo sapiens), P21728 | HEK293 TREx D1 cells, calcium flux, dopamine EC20 potentiation | potentiation, % at 10 µM | 360,000 tested, 0.036% active; in the data active means potentiation above about 30%
Of the large screens only hits and unclear results are named; the others gave an inactive call. Shown are actives, neighbours in structure and some others; about 6.1% of the full set was active somewhere.

CC(=O)Nc1ccc(-n2c(=O)c3ccccc3c3ccccc3c2=O)cc1	DRD3 antagonist -88.2
Cn1c(/C(C#N)=C/c2ccccc2Br)nc2ccccc21	none (no result: DRD3 antagonist)
COc1cc(C(=O)ON=C2C=C(C)C(=O)C(C)=C2)cc(OC)c1OC	none
CC1SCCN1S(=O)(=O)c1ccc2ccccc2c1 (stereo unspecified)	DRD3 antagonist -59
O=C(COc1ccc(N2C(=O)c3ccccc3C2=O)cc1)c1ccccc1	D1 antag -32.1
O=C(Cn1ccn(-c2ccc(F)c(F)c2)c(=O)c1=O)NCc1ccccc1	none (no result: DRD3 antagonist)
CCOc1cccc(C(=O)Nc2ccc(-c3nc4ncccc4o3)cc2C)c1	none (no result: DRD3 antagonist)
O=C(NC1CCCC1)C(c1ccc(Cl)cc1)N1CCN(C2CCCCC2)CC1 (stereo unspecified)	none
Cc1cc2c(C)nc(N/N=C/c3ccc(F)cc3)nc2o1	DRD3 antagonist -55.7
Cc1cccc(N2CCN(C(=O)c3cc4ccccc4oc3=O)CC2)c1C	D1 antag -76
COc1cccc(N2CCN(C(=S)Nc3cccc(C)c3)CC2)c1	none
O=C(c1ccc(F)cc1)N1CCC(c2nc(-c3ccc(S(=O)(=O)N4CCCC4)cc3)no2)CC1	none (no result: DRD3 antagonist)
COc1ccc(N(CC(=O)Nc2cccc(C)c2)S(=O)(=O)c2c(C)noc2C)cc1	none
Cc1ccc(CSc2ncc(Cl)c(C(=O)NCCc3ccc(S(N)(=O)=O)cc3)n2)cc1	none (no result: DRD3 antagonist)
COc1ccc(C2=NS(=O)(=O)N(C)C(C(=O)Nc3ccc4c(c3)OCO4)=C2)cc1	DRD3 antagonist -103
CC(C)(C)C(=O)Nc1c(C(=O)N2CCN(c3ccc(F)cc3)CC2)oc2ccccc12	none (no result: DRD3 antagonist)
CCN(C(=O)c1cc(S(=O)(=O)N2CCCCC2)c[nH]1)c1ccc(OC)cc1	none
C[C@@H]1C[C@@H]2OC(=O)[C@]3(C)[C@H]2[C@@H](OC3(C)O)[C@]2(C)C(=O)C=C[C@H]12 (stereo partly specified)	DRD3 antagonist -53, D1 antag -37
Cc1cccc(N(C)S(=O)(=O)c2nnc(NC(=O)C(C)Oc3ccccc3)s2)c1 (stereo unspecified)	none (no result: DRD3 antagonist)
N#Cc1ccccc1OCCCN1CCC(C(O)(c2ccccc2)c2ccccc2)CC1	DRD3 antagonist -96 (no result: D1 agonist, D1 antag, D1 potentiator)
CC(Cc1cccs1)NC(=O)Nc1ccc([N+](=O)[O-])cc1 (stereo unspecified)	D1 antag -35
COc1ccc(CCNC(=O)c2cc(-c3cc(Cl)ccc3O)n[nH]2)cc1OC	D1 antag -32
CC1(C(=O)NCc2ccccc2)Oc2ccccc2NC1=O (stereo unspecified)	DRD3 antagonist inconclusive
CC(=O)c1ccc(NC(=O)N2CCN(c3ccc(C)cc3)C(C)C2)cc1 (stereo unspecified)	none
COc1ccc(NC(=O)Cc2ccccc2)cn1	none
O=C(CSc1nc2c(c(=O)[nH]1)CCCC2)Nc1ccccc1C(F)(F)F	none (no result: DRD3 antagonist)
Nc1c(C(=O)c2ccc3c(c2)OCO3)sc(Nc2ccccc2F)c1S(=O)(=O)c1ccccc1	none (no result: DRD3 antagonist)
CC(=O)Nc1ccc(SCc2c(C)noc2C)cc1	none
Cc1ccc2nc(-c3c[nH]c4ccccc34)c(Nc3ccccc3C)n2c1	none (no result: DRD3 antagonist)
CCN1CN=C(NS(=O)(=O)c2ccc(C)cc2)NC1	D1 agonist 34 (no result: D1 antag)
CCCS(=O)(=O)Nc1cc(-c2cn3cccc(C)c3n2)ccc1C	none (no result: DRD3 antagonist)
Cc1cccc(N2CCN(C(=O)c3ccccn3)CC2C)c1 (stereo unspecified)	none
COc1cccc(OC)c1OCC(O)CN1CCN(c2ccccc2F)CC1 (stereo unspecified)	DRD3 antagonist -57
COc1cc2c(cc1OC)-c1n[nH]c(=S)n1C(C)(C)C2	D1 antag -59.2
CCC(Sc1ncc(S(=O)(=O)c2ccc(Cl)cc2)c(=O)[nH]1)C(=O)Nc1ccc(OC)cc1 (stereo unspecified)	none (no result: DRD3 antagonist)
COc1cc(CN(C(=O)c2ccccc2)c2ccccn2)cc(OC)c1OC	none (no result: DRD3 antagonist)
O=C(C1CCN(C2CCN(C/C=C/c3ccccc3)CC2)CC1)N1CCOCC1	none
COc1ccc(OC)c(-c2cc(C(=O)Nc3c(C)nn(Cc4ccccc4Cl)c3C)no2)c1	none
CN(C)CCN(Cc1ccco1)C(=O)c1oc2ccccc2c1NC(=O)COc1ccccc1	D1 antag -40
Cc1n[nH]c(=S)n1/N=C/c1ccccc1OCc1ccc(Cl)cc1Cl	DRD3 agonist 30.8
CCOC(=O)c1ccc(Nc2sc(C(=O)c3cccc([N+](=O)[O-])c3)c(N)c2C#N)cc1	D1 antag -31.8
CSc1nnc(NC(=O)C23CC4CC(CC(C4)C2)C3)s1	none
CCOc1ccc2ncc3c(-c4ccccc4)nn(CC(=O)Nc4cccc(F)c4)c3c2c1	none (no result: DRD3 antagonist)
COc1ccc(C)cc1NC(=O)CCN1CCCC1	none
O=C(NC(c1ccc(-c2ccccc2)cc1)c1cnccn1)C1CCN(CCCOc2ccccc2)CC1 (stereo unspecified)	DRD3 antagonist -72.9 (no result: D1 agonist, D1 antag, D1 potentiator)
COC(=O)c1ccc(OC(=O)c2cccnc2)cc1	none
CCCC(=O)OC1CC(C)N(C(=O)c2ccccc2)c2ccc(C)cc21 (stereo unspecified)	D1 agonist 32, DRD3 antagonist inconclusive
O=C(CN1C2=NCCCN2c2ccccc21)c1ccc(Br)s1	DRD3 antagonist -54
Cc1ccc([N+](=O)[O-])cc1S(=O)(=O)Nc1cccc(S(=O)(=O)Nc2ccccc2C(=O)O)c1	none (no result: D1 agonist, D1 antag, D1 potentiator)
COc1ccc(S(=O)(=O)N2CCCCCC2)cc1C(=O)OCC(=O)NC(N)=O	none
Cc1ccc(S(=O)(=O)N2CCN(CCOc3cccc(C)c3)CC2)cc1	DRD3 antagonist -55
O=C(COc1cccc2cccnc12)Nc1ccccc1	none
CCN(CC)CCN1C(=O)C(=O)/C(=C(/O)c2ccc3c(c2)CC(C)O3)C1c1ccc(OC)cc1 (stereo unspecified)	D1 antag -30
Cc1ccc(-c2cnc(C3CC3)o2)cc1S(=O)(=O)Nc1ccc(F)cc1Cl	none (no result: DRD3 antagonist)
COC(=O)CC1Oc2ccc(C)cc2-n2cc(-c3ccc(C)cc3)nc21 (stereo unspecified)	none (no result: DRD3 antagonist)
CCCNC(=S)NC1CC2CCCC(C1)N2Cc1ccc(F)cc1 (stereo unspecified)	DRD3 antagonist -101
Cc1cc(C)nc(N/N=C/c2ccc3c(c2)OCCO3)n1	D1 antag -32
